Outcome and AC50 data for 36 compounds are collected here from PubChem BioAssay (EPA / NIEHS).

Records with an inconclusive call do not appear. The source made the active and inactive calls. Rule for the calls: active = hit-call score of the fitted dose curve at least 0.9, where 1 is the maximum; inconclusive = response in the unintended direction; inactive = score below 0.9.

This assay in a line: ACEA_ER_80hr: ACEA Biosciences xCELLigence Real-Time Cell Analysis on Estrogen Receptor Agonism for Proliferation (AID 2282667). As to conditions: T47D proliferation, impedance (xCELLigence), 80 h. In outline: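 T47D human breast cells were seeded on electrode plates, monitored overnight, then exposed continuously to compounds in eight-point 1:4 dilutions from 100 uM (max 0.5% DMSO). Impedance-based growth was read at 80 h, fitted upward relative to DMSO.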
Regarding `CCCCCCOc1ccc(O)cc1`, the result was inactive.
On the same count and under the same terms, the same measure for `C=CC(C)CCCC(C)(C)O` (stereo unspecified): “inactive”; for `CC(C)(O)C(=O)c1ccc(OCCO)cc1`: “inactive”.
Still for that read-out and setting: for `O=c1cc[nH]cc1` the value was “inactive”; for `CCCCCCC(C)O` (stereo unspecified), “inactive”; for `C=CC(O)CCCCC` (stereo unspecified), “inactive”.
Same read-out and setting: for `ClCCOCCOCCCl` the value was “inactive”; for `CC(C)(O)CCc1ccccc1`, “inactive”; for `CCCCOCCOCCO`, “inactive”.
On to `O=C1CCC(=O)N1`, for which the compound was classed as inactive.
Same read-out and setting: the same measure for `CCCO[Si](OCCC)(OCCC)OCCC`: “inactive”; for `CCCCCCCCCCCCN1CCOCC1`: “inactive”; for `c1ccc(Sc2ccccc2)cc1`: “inactive”.
Take `CC(=O)CCC=C(C)CCC=C(C)C`: the call was inactive.
On the same count and under the same terms, the same measure for `OC[C@H]1O[C@@H](O[C@H]2[C@H](O)[C@@H](O)[C@H](O)O[C@@H]2CO)[C@H](O)[C@@H](O)[C@H]1O`: “inactive”; for `CCCCCCCCCCCCCC(=O)OCC`: “inactive”; for `C=C(C)C(N)=O`: “inactive”.
Turning to `C=CCCCCCCCCC(=O)OCC`, the call was inactive.
Regarding `CCCCCCCOC(C)=O`, the result was inactive.
Same read-out and setting: for `C=C(C)C(=O)OCCC(C)OC(=O)C(=C)C` (stereo unspecified) the value was “inactive”.
The same measure, in the same setting: for `CC(=O)OCC=C(C)CCC=C(C)CCC=C(C)C` the value was “inactive”; for `CCCC1CCC(=O)CC1`, “inactive”.
The same measure, in the same setting: the same measure for `c1coc(CNc2ncnc3nc[nH]c23)c1`: “inactive”.
Turning to `CCCCCCCCCOS(=O)(=O)O`, the call was inactive.
Still for that read-out and setting: the same measure for `CC(C)(C)C1CCC(O)CC1` (stereo unspecified): “inactive”; for `O=S1(=O)CC(Cl)(Cl)C(Cl)(Cl)C1`: “inactive”; for `CCCCN(CCCC)CCCCCCN(CCCC)CCCC`: “inactive”.
Still for that read-out and setting: for `O=C(O)C1=NN(c2ccc(S(=O)(=O)O)cc2)C(=O)C1` the value was “inactive”; for `CCCC[N+](C)(CCCC)CCCC`, “inactive”; for `CC1=CC(=O)[C@H]2C[C@@H]1C2(C)C`, “inactive”.
With `CC(C)Cc1ccccc1`, the compound was classed as inactive.
Same read-out and setting: the same measure for `CCCCCCCCCCO[C@@H]1O[C@H](CO)[C@@H](O)[C@H](O)[C@H]1O`: “inactive”.
Take `COc1ccc(N)c(C)c1`: the concentration at half-maximal activity (AC50) (as a rule, the concentration giving half of the maximal activity seen) is 43.5 µM (active).
For the compound `O=S(=O)(O)c1cc(S(=O)(=O)O)c2c(N=Nc3ccccc3)c(O)ccc2c1`, the result was inactive.
On the same count and under the same terms, the same measure for `O=S(=O)(O)c1cc(O)c(O)c(S(=O)(=O)O)c1`: “inactive”; for `CC(=O)C1=C(C)[C@@H]2C[C@@]3(C1)[C@H](C)CC[C@H]3C2(C)C`: “inactive”.
